The text below walks through data of PubChem BioAssay.

Molecules are shown by their SMILES. Active and inactive are the calls of the source. Unless noted, the rule behind the calls is not given here.

Test [1] can be described thus: compounds binding Alexa647 anti-His antibody – biochemical, small-molecule microarray, 635 nm fluorescence, artefact control for SMM control protein annotation, primary screen (AID 1128).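 Note: score merges feature fluorescence with signal-to-noise for each printed compound spot.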 The settings on record: higher = more signal.
Test [2] has as its system Human papillomavirus type 1a E7 protein (residues 1-88). As to the kind of experiment: HPV1a E7 small-molecule binders, primary screen, biochemical, small-molecule microarray, residues 1-88, 635 nm (AID 1129). The conditions noted are these: small-molecule microarray binding, fluorescence 635 nm; higher = more signal.
The target of test [3] is Focal adhesion kinase 1 (Homo sapiens) (UniProt Q05397). The test can be described thus: PTK2 protein binding on printed compound slides – biochemical, small-molecule microarray, 635/667 nm fluorescence, BSA, DTT, primary screen (AID 1130).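 Note: composite of spot emission at 667 nm and signal to noise over triplicate slides.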 The conditions noted are these: 635 nm fluorescence, higher = more signal.
The test system of test [4] is Fibrinogen (Alexa647-labelled). As to the kind of experiment: Alexa647-fibrinogen binding to printed small molecules – biochemical, small-molecule microarray, 635/667 nm fluorescence, artefact control for SMM control-protein annotation, profiling panel (AID 1131).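 Note: z-score merges 667 nm fluorescence with per-spot signal-to-noise over triplicate slides.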 The conditions noted are these: fibrinogen-A647 binding fluorescence, higher = more signal.
In test [5] the target is Follistatin (Homo sapiens) (UniProt P19883). The test can be described thus: FST protein binding to printed compounds – biochemical, small-molecule microarray, 635/667 nm fluorescence, primary screen (AID 1132). The settings on record: 635 nm fluorescence, higher = more signal.
Test [6] addresses Fibroblast growth factor 2 (Homo sapiens) (UniProt P09038). The test can be described thus: basic fibroblast growth factor binding to printed compounds – biochemical, small-molecule microarray, 635/667 nm fluorescence, primary screen (AID 1133). The conditions noted are these: FGF2, fluorescence 635/667, higher = more signal.
Test [7] is described as follows: JC-1 mitochondrial potential readout, lung cancer cells – cell-based, A549, JC-1 fluorescence, basal, 24 h, 100 nL, profiling panel (AID 1138).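 Note: A549 lung adenocarcinoma cells under basal conditions with no added stimulus; test concentration not given here.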 The conditions noted are these: higher = more signal.
A further test deals with Lefty1. The test can be described thus: Lefty1 protein binding to printed compounds – biochemical, small-molecule microarray, 635/667 nm fluorescence, primary screen (AID 1139). The conditions noted are these: fluorescence 635/667, higher = more signal.
For test [8], the system named is wheat germ agglutinin (Triticum aestivum), Alexa647-labelled. As to the kind of experiment: Alexa647-WGA lectin binding to printed small molecules – biochemical, small-molecule microarray, 635/667 nm fluorescence, artefact control for SMM control-protein annotation, profiling panel (AID 1140).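 Note: score merges 667 nm feature emission with signal to noise over triplicate slides.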 The settings on record: WGA-A647 binding, 635 nm fluorescence, higher = more signal.

Test [9] has as its target Luciferin 4-monooxygenase (Photinus pyralis) (UniProt P08659). As to the kind of experiment: inhibition of purified Photinus pyralis luciferase – biochemical, luminescence, purified enzyme, 2006 set, primary screen (AID 1141).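 Note: cell-free assay with purified firefly luciferase at 100 ng per well in PBS; test concentration not given here.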 The conditions noted are these: purified firefly luciferase, SteadyGlo luminescence, 30 min; higher = more signal, called active from +8 up or from −8 down.

Test [10] relates to Wnt5a (protein binding on small-molecule microarray). The test can be described thus: small molecules binding Wnt5a protein – biophysical, small-molecule microarray, 635/667 nm fluorescence, primary screen (AID 1142).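 Note: fluorescence read at 667 nm with signal to noise per printed feature.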 The conditions noted are these: 635 nm fluorescence, higher = more signal.
Test [11] is described as follows: ATP-based viability of Huh7 replicon cells – cell-based, CellTiter-Glo luminescence, basal, 48 h, cytotoxicity control for HCV replication inhibitor project, primary screen (AID 1143).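 Note: Huh7 hepatoma cells carrying a hepatitis C replication reporter with no stimulus; test concentration not given here.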 The conditions noted are these: higher = more signal, called active from +8 up or from −8 down.
The nature of test [12]: Pseudomonas biofilm growth suppression – PAO1 strain, BacTiter-Glo luminescence, LB-PBS, primary screen (AID 1144). The conditions noted are these: P. aeruginosa PAO1 biofilm, 12 h, higher = more signal.
Test [13] is described as follows: basal CRE-LacZ reporter activity in PC12 – cell-based, unstimulated, primary screen (AID 1145). The conditions noted are these: no forskolin, luminescence, 4.5 h, higher = more signal, called active from +8 up or from −8 down.
The nature of test [14]: forskolin-driven CRE-LacZ activity in PC12 – cell-based, CRE-LacZ reporter, forskolin-stimulated, primary screen (AID 1146).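 Note: PC12 cells with 6xCRE LacZ reporter stimulated by forskolin 10 µM; beta-galactosidase reporter signal reflecting CREB driven transcription.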 The conditions noted are these: luminescence, 4.5 h, higher = more signal, called active from +8 up or from −8 down.
The target in test [15] is Streptavidin (Streptomyces avidinii) (UniProt P22629). As to the kind of experiment: compounds binding control protein streptavidin – biophysical, small-molecule microarray, 635/667 nm fluorescence, artefact control for SMM compound annotation, primary screen (AID 1147).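 Note: signal reflects streptavidin binding to arrayed compounds as a control protein.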 The conditions noted are these: higher = more signal.
Test [16] is described as follows: probe aInhba binding on compound microarray – biochemical, small-molecule microarray, 635/667 nm fluorescence, primary screen (AID 1148).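 Note: score merges 667nm spot fluorescence with signal-to-noise for antibody binding to printed compounds.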 The conditions noted are these: higher = more signal.
Test [17] addresses Torsin-1A (Homo sapiens) (UniProt O14656). The test can be described thus: TOR1A wild-type binding on microarray – cell lysate, small-molecule microarray, lysate, 635/667 nm, primary screen (AID 1149). The conditions noted are these: COS7 hTOR1A-WT lysate, 635 nm fluorescence, higher = more signal.
For test [18] the target is unchanged. The test can be described thus: torsin A mutant lysate binding on microarrays – cell lysate, small-molecule microarray, COS7 lysate, 635/667 nm fluorescence, primary screen (AID 1150).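 Note: score pools 667 nm emission and signal to noise measuring lysate protein binding.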 The conditions noted are these: COS7 hTOR1A mutant lysate, 635 nm fluorescence, higher = more signal.
The subject of test [19] is Sonic hedgehog protein (Shh). As to the kind of experiment: Sonic hedgehog microarray binding compounds – biochemical, small-molecule microarray, 635/667 nm fluorescence, primary screen (AID 1151).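 Note: Shh protein binding to compounds spotted on small-molecule microarray slides; score combines spot fluorescence intensity with signal-to-noise across triplicate slides.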 The conditions noted are these: 635 nm fluorescence, higher = more signal.

Streptavidin (Streptomyces avidinii), sequence (P22629 whole entry, looked up): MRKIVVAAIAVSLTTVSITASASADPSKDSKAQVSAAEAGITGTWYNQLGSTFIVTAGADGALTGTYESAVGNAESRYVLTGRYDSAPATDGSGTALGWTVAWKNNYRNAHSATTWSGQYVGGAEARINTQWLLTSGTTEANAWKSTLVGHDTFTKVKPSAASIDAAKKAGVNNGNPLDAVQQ
Follistatin (Homo sapiens), sequence (P19883 whole entry, looked up): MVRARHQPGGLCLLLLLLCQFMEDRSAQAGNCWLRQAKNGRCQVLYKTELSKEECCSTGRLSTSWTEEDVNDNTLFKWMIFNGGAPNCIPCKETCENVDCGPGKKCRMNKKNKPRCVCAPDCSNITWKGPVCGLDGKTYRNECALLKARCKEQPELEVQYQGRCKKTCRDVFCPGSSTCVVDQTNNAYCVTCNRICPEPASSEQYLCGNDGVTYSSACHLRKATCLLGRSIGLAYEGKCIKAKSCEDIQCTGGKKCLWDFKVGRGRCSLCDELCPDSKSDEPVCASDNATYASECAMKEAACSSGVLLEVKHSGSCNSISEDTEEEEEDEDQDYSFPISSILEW
Fibroblast growth factor 2 (Homo sapiens), sequence (P09038 whole entry, looked up): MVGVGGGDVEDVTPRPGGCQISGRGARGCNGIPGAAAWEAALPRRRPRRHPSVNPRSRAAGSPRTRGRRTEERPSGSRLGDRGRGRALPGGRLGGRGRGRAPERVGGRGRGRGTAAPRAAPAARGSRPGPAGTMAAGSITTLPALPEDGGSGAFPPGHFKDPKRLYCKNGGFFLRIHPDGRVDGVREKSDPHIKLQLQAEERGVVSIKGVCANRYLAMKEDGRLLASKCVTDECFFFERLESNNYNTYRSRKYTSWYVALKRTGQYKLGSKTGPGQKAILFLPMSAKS
Torsin-1A (Homo sapiens), sequence (O14656 whole entry, looked up): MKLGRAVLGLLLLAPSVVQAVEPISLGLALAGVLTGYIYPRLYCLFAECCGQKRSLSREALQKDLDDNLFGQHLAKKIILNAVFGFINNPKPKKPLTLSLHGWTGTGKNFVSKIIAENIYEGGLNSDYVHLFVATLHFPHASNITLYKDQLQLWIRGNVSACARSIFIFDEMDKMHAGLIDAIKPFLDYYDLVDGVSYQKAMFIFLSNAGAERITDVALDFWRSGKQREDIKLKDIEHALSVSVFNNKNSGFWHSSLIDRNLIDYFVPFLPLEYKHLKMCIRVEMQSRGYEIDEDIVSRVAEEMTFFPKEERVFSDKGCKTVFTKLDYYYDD
Focal adhesion kinase 1 (Homo sapiens), sequence (Q05397 whole entry, looked up): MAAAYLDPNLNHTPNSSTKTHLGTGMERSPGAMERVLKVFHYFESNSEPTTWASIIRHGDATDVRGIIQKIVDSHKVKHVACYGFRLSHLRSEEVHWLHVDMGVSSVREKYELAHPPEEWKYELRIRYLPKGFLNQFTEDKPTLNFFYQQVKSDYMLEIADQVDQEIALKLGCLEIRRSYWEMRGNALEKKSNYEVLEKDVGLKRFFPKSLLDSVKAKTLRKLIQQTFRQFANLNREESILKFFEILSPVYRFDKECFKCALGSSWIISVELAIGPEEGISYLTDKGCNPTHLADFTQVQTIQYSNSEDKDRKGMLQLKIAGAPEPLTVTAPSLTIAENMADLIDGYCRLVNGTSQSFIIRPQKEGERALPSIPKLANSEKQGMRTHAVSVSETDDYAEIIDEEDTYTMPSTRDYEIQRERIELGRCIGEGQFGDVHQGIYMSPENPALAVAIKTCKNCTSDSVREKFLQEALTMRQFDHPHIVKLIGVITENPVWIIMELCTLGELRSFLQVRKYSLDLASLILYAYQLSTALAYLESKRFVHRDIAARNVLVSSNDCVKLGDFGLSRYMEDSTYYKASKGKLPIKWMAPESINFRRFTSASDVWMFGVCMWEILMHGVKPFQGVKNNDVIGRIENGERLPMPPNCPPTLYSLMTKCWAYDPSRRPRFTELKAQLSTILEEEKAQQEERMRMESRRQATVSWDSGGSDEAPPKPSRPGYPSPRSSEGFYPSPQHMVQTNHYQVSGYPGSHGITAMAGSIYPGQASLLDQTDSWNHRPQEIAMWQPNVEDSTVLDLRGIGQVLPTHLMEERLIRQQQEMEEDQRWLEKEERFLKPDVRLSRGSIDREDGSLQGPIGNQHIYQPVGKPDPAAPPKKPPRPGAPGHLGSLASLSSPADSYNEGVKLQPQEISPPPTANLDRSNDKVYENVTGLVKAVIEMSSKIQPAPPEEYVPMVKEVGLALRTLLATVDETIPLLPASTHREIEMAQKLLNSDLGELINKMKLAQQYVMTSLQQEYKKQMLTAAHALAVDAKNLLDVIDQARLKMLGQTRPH
Luciferin 4-monooxygenase (Photinus pyralis), sequence (P08659 whole entry, looked up): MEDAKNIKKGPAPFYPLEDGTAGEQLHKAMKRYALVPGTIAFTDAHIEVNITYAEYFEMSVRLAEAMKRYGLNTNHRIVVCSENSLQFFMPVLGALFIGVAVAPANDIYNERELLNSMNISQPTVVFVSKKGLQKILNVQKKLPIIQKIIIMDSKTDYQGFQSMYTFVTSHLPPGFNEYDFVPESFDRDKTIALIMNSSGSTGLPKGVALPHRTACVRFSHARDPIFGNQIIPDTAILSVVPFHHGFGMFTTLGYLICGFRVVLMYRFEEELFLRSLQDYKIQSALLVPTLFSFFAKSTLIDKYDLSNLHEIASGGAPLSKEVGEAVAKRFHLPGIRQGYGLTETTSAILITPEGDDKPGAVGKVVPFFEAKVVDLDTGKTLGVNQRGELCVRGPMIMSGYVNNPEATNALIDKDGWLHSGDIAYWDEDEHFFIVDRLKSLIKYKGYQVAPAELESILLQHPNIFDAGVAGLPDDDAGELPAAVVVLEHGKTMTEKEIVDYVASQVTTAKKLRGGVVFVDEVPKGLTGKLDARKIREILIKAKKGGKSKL

Turning to `CCCc1cc2c(n1Cc1cc(F)cc(F)c1)C(C)C1CN(C(=O)c3ccccc3)C(C)(C(=O)OC)C21` (stereo not given), the composite z-score in test [1] is 2.15; in test [2], 1.24; in test [3] it was 2.09; in [4] it was 0.982; in test [5], 0.542; in test [6], -0.48. Also, the composite z-score in the test with Lefty1 is -0.311; in test [8], 1.01; in [10], 0.239; in [15], 1.4; in [16] it was 0.786; with Torsin-1A (Homo sapiens) [17], 0.361. In addition, the composite z-score with Torsin-1A (Homo sapiens) [18] was 1.58; in [19] it was -0.236. The z-score was 1.24 in test [7]; -1.15 (inactive) in [9]; -2.5 (inactive) in test [11]; 0.335 (inactive) in test [12]; 0.587 (inactive) in [13]; 1.31 (inactive) in test [14].

Take `CCCC=C(CCC)[C@@H](NC(=O)c1cccs1)c1ccc(C(F)(F)F)cc1`: the composite z-score in test [1] is 0.51; in test [2] it was 1.23; in test [3] it was -0.201; in test [4], 0.936; in test [5], 0.572; in test [6], 0.0183. Also, the composite z-score in the test with Lefty1 turned out to be 0.735; in test [8], 0.83; in [10], 0.374; in test [15], 0.882; in [16] it was 0.473; in the test with Torsin-1A (Homo sapiens) [17] it was 0.598. Also, the composite z-score in the test with Torsin-1A (Homo sapiens) [18] came to 0.704; in [19], 1.18. Further, the z-score in test [7] is 0.627; in test [9], -2.34 (inactive); in test [11] it was -3.78 (inactive); in [12] it was -0.407 (inactive); in [13], -0.761 (inactive); in [14], 0.796 (inactive).

On to `COc1cc2c(cc1OC)CN(C(=O)[C@@H]1[C@H]3C(=O)O[C@H](c4ccccc4)[C@H](c4ccccc4)N3[C@H](c3ccc(O)cc3)[C@@]13C(=O)Nc1ccccc13)CC2`, for which the composite z-score was 0.948 in test [1]; 1.21 in test [2]; 0.684 in test [3]; 0.962 in [4]; 0.421 in test [5]; 0.246 in test [6]. In addition, the composite z-score with Lefty1 turned out to be 0.259; in [8] it was 0.965; in test [10], 0.33; in test [15], 0.523; in test [16] it was 0.121; with Torsin-1A (Homo sapiens) [17], 1.05. Besides, the composite z-score with Torsin-1A (Homo sapiens) [18] came to 0.341; in test [19], 1.33. In addition, the z-score in test [7] was -0.379; in [9] it was 0.81 (inactive); in test [11] it was -4.24 (inactive); in test [12], -1.07 (inactive); in test [13], 0.685 (inactive); in test [14], -0.0307 (inactive).

As to `CCOC(=O)C[C@H]1[C@H](OC(=O)c2ccc(C(=O)c3ccccc3)cc2)[C@@H](NC(=O)c2ccc3ccccc3c2)c2cc(OCCCO)ccc2N1C(=O)Cc1ccc(OC)cc1`, the composite z-score in test [1] worked out at 0.0204; in [2] it was 0.542; in [3], 0.222; in test [4], 0.424; in [5], 0.288; in [6], 0.115. The composite z-score is 0.199 in the test on Lefty1; 0.398 in test [8]; -0.354 in test [10]; 0.271 in test [15]; -0.102 in test [16]; 1.08 with Torsin-1A (Homo sapiens) [17]. Further, the composite z-score is 0.16 with Torsin-1A (Homo sapiens) [18] and -0.006 in [19]. The z-score was 0.826 in [7]; 0.789 (inactive) in test [9]; -0.132 (inactive) in test [11]; -0.329 (inactive) in [12]; -0.635 (inactive) in [13]; -0.383 (inactive) in test [14].

For the compound `COC(=O)[C@@]1(Cc2ccc(OC)cc2)[C@H]2c3cc(C(=O)N(C)C)n(Cc4ccc(S(C)(=O)=O)cc4)c3C[C@H]2CN1C(=O)c1ccccc1`, the composite z-score in test [1] was 1.84; in [2], 1.26; in [3] it was 1.07; in test [4], 0.849; in test [5], 1.11; in test [6] it was -0.56. Further, the composite z-score is 0.0038 in the test on Lefty1; 1.23 in test [8]; -0.0427 in test [10]; 1.24 in test [15]; 0.431 in [16]; 2.24 with Torsin-1A (Homo sapiens) [17]. Further, the composite z-score in the test with Torsin-1A (Homo sapiens) [18] is 1.29; in test [19], -0.599. The z-score in test [7] was 0.956; in test [9] it was 1.75 (inactive); in test [11], -2.9 (inactive); in test [12], -1.05 (inactive); in test [13], -1.14 (inactive); in [14] it was -1.33 (inactive).
